Bioassay records as filed in PubChem BioAssay.
This is a sample that favours compounds with a hit; in the whole collection about 2.8% have one here.
GLS inh: inhibitors of human glutaminase (GLS); O94925; GLS enzymatic activity, qHTS titration; Potency, µM (series often up to 45.5 µM), for the others: at the top dose activity change, negative = inhibition, actives largely listed as inhibitors; 410,000 compounds, 0.21% hits; also: potency is read from the fitted curve at half-maximal effect; % is scaled to controls: 0 for no effect and ±100 for the full control effect
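Human kidney-isoform GLS in 45 mM KH2PO4 pH 8.2, 0.02% Tween-20, with compound, started with 1mM L-Glutamine (added stock). Glutamate oxidase/HRP/Amplex red coupled fluorescence read at start and after 30 min at RT.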
GLP1R ag: agonists of human GLP-1 receptor; P43220; HEK293 GLP-1R CRE-luciferase, luminescence, 4-6 h; cells express a hypersensitive GLP-1R form; Potency, µM (series often up to 45.6 µM), inactives show at the highest dose activation, most hits filed as activators; 380,000 compounds, 0.007% hits; AID 624172; also: potency is read from the fitted curve at half-maximal effect; % of control where 0% means no effect
Target sequence (P43220 whole entry, looked up): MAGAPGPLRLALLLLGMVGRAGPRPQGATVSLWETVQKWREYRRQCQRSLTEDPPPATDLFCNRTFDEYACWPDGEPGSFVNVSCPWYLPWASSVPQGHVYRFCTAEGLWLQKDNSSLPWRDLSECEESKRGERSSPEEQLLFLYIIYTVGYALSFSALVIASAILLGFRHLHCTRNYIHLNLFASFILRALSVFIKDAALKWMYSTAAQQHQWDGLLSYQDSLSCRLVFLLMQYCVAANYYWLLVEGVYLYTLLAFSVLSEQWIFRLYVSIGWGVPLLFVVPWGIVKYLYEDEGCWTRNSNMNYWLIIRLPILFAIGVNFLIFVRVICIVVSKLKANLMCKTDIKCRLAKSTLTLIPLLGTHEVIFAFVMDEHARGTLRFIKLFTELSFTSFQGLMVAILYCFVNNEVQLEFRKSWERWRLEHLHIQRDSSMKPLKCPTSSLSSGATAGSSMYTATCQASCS
KCNH2 3.1 inh: inhibitors of human KCNH2 3.1 potassium channel isoform. U2OS KCNH2 3.1, thallium flux FluxOr; hits give low values. activity change, % (tested at about 1.8 µM). 340,000 compounds, 0.95% hits;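 active = maximum activity change below -70%; inconclusive = maximum activity change from -70% to -50%; inactive = maximum activity change above -50%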;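 also: thallium influx rate constant from kinetic fluorescence after stimulation buffer; % is scaled to controls: 0 for no effect and ±100 for the full control effect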
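Thallium flux read-out: FluxOr dye with Red40 quencher in HBSS/HEPES, 45 min at RT. Rate constants from kinetic reads were normalized to positive and negative DMSO controls. Cells: U2OS virally expressing the 3.1 isoform.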
GLP-1R inv ag: acts as inverse agonist at human GLP-1 receptor; 410,000 compounds, 1.6% hits; HEK293 GLP-1R CRE-luciferase, luminescence, 24 h; GLP-1R form is constitutively active; Potency, µM (highest dose often 38.3 µM), for inactives: at the highest dose activity change, negative = inhibition, actives largely listed as inhibitors; also: potency is read from the fitted curve at half-maximal effect; % is scaled to controls: 0 for no effect and ±100 for the full control effect; nearly all actives have a fitted effect of over 55% in size
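Readout was luciferase luminescence, measured 12 min after detection reagent at room temperature. Beforehand, GLP-1R reporter HEK293 cells had sat 12 h, then received compounds for 24 hr at 37 deg C.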
KCNH2 WT inh: blocks the wildtype human KCNH2 potassium channel; Q12809; U2OS, BacMam KCNH2, thallium flux FluxOr; hits give low values; AID 720551; activity change, % at 1.84 µM; 340,000 compounds, 0.37% hits;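 active = maximum activity change below -70%; inconclusive = maximum activity change between -70% and -50%; inactive = maximum activity change above -50%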; also: % is scaled to controls: 0 for no effect and ±100 for the full control effect
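U2OS cells transduced with wild-type KCNH2 virus are loaded with FluxOr dye for 45 min, and thallium flux is measured in kinetic reads before and after stimulation buffer. Rate constants are normalized to DMSO controls.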
GLP1R cytotox: cytotoxicity counter-screen for GLP-1 receptor inverse agonists; AID 624418; HEK293 cAMP-luciferase reporter cells, luminescence, 24 h; 410,000 compounds, 0.13% hits; Potency, µM (highest dose often 38.3 µM), without a hit: at the highest dose activity change, negative = inhibition, actives largely listed as inhibitors;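 also: loss of luciferase light is scored as toxicity; potency is read from the fitted curve at half-maximal effect; % is scaled to controls: 0 for no effect and ±100 for the full control effect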
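MLSMR compounds, 24 hr on cells at 37 deg C/5% CO2; luminescence after luciferase reagent (12 min RT). Inhibition counted as the undesired cytotoxic outcome.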
The depositor's hits bear a star; ? = inconclusive; . = not tested or not shown. Unless noted, calls follow the shape of the dose curve; as a rule, active = well fitted curve in the direction sought with a large enough effect; inconclusive = small, poorly fitted or top-dose-only effect, or another doubt; inactive = no such curve, though single readings can be large; an effect the other way counts as inactive or inconclusive.

SMILES | GLS inh | GLP1R ag | KCNH2 3.1 inh | GLP-1R inv ag | KCNH2 WT inh | GLP1R cytotox
NC(=S)N/N=C/c1ccccc1OC(=O)/C=C/c1ccccc1 | 17% | 14% | -14 | 2.5µM* | 8 | -10%
CN1CCN(c2ccc(NC(=S)NC(=O)c3cccc4c(Br)cccc34)cc2)CC1 | 8% | 4% | -83* | -12% | -36 | -10%
O=C(Nc1ccccc1)C1C2CCC3C(CCC21)C3(Cl)Cl (centres undefined) | -3% | -4% | 4 | 6.3µM* | 0 | -16%
COc1cc(/C=N/NC(=S)NCCN2CCOCC2)cc(OC)c1O | 4µM* | 9% | -2 | 11% | -4 | -6%
COc1ccc(-c2nc(CN3CCC(C(=O)NCCCN4CCN(c5ccccc5F)CC4)CC3)c(C)o2)cc1OC | -26% | . | . | 10µM* | . | 13µM*
COc1ccccc1CNC(=O)c1sccc1-c1ccccc1 | 7% | 21% | -9 | ? | -1 | 4%
COc1ccccc1C(=O)N/C(=C/c1ccc(Br)cc1)C(=O)NCCCn1ccnc1 | 2% | 4% | -99* | 2% | -125* | 3%
COc1cccc(-c2nnc3n2N=C(C(C)(C)C)CS3)c1 | 11% | -18% | 1 | 11µM* | 0 | -22%
Nc1c(CC(=O)O)cccc1C(=O)c1ccc(Br)cc1 | 1% | 6% | . | . | . | .
O=C(CBr)Nc1c2c(nn1-c1ccccc1)CSC2 | 3% | -1% | -8 | 2% | 0 | -4%
O=C(CSc1nnc(-c2ccccn2)n1-c1ccc(Cl)cc1)Nc1ccc2c(c1)OCO2 | -1% | 1% | -73* | -4% | 10 | -8%
CCC(=O)Nc1ccccc1-c1nc2ccccc2n(CC(=O)c2ccc(Cl)cc2)c1=O | 4% | . | . | 16% | . | -7%
O=C(N/N=C/c1c[nH]c2ccc(Br)cc12)c1ccn(Cc2ccc(Cl)cc2Cl)n1 | 0% | -2% | -14 | 11µM* | -10 | -9%
Cc1cc(C)n(C(=O)c2ccc([N+](=O)[O-])cc2Cl)n1 | 5% | 8% | 0 | -18% | -2 | 3%
Cc1nc2c(=O)[nH]c(=S)[nH]c2[nH]c1=O | 6.3µM* | -1% | 6 | 2% | -5 | -2%
Oc1c(C(c2ccccc2)N2CCN(Cc3ccccc3)CC2)sc2nc(-c3ccco3)nn12 (centres undefined) | -9% | . | . | -15% | . | 2%
Cc1cc(C)nc(/N=C(\N)Nc2ccc(OCCC(C)C)cc2)n1 | 2% | -14% | -82* | ? | 42 | ?
COc1ccc(C(=O)N/N=C/c2ccc(OC)c(OS(=O)(=O)c3ccccc3)c2)cc1 | -15% | -5% | -195* | ? | -151* | ?
CC(C)(Oc1ccc(Cl)cc1)C(=O)N(Cc1ccccc1)c1ccccn1 | 4% | -2% | -17 | 10µM* | 1 | 2%
O=C(c1ccc(=O)oc1)N1CCOCC1 | 11µM* | 0% | 8 | 0% | 3 | -6%
Cc1nn2c(N3CCN(CCO)CC3)c3c(nc2c1-c1ccccc1)CCCC3 | -2% | 26% | -94* | 3.5µM* | 2 | 0%
COc1ccc(C2NN=C(c3c[nH]c4ccccc34)C2O)cc1 (centres undefined) | -6% | 6% | 4 | ? | -2 | -18%
C=CCn1c(CCNC(=O)c2cccs2)nnc1SCC(=O)c1ccc(Cl)cc1 | 12% | 0% | -98* | -1% | 26 | 6%
Cc1cccc(-n2ncc(C(=O)N3CCN(C4CCCCC4)CC3)c2C2CCN(C(=O)OC(C)(C)C)CC2)c1 | -3% | . | . | -5% | . | -6%
COc1cccc(C(=O)O/N=C(\N)c2ccccn2)c1OC | 23% | -10% | 1 | 7.9µM* | -1 | 10%
SMILES | GLS inh | GLP1R ag | KCNH2 3.1 inh | GLP-1R inv ag | KCNH2 WT inh | GLP1R cytotox
Cc1cccc(C)c1-n1c(C)cc(/C=N/NC(N)=S)c1C | 25% | -7% | -10 | 11µM* | 1 | ?
O=C(NNC(=O)c1ccc2ccccc2c1O)NC1CCCCC1 | 4% | 5% | -10 | -8% | -88* | 19%
CC(C)(C)c1ccc(C2=NC(C)(C)N(CC(=O)Nc3ccc(F)c(F)c3)C2=O)cc1 | 9% | . | . | 11µM* | . | 1%
Cc1cccc([C@@H](NC(=O)OC(C)(C)C)C(=O)OC(C)(C)C)c1 | 1% | -1% | 27 | ? | 0 | 5%
CC(CN1CCN(CCOCCO)CC1)CN1c2ccccc2Sc2ccc(Cl)cc21 (centres undefined) | 32% | -3% | -102* | ? | 0 | ?
Cc1nn(C)c2c1c(-c1ccccc1)cc(=O)n2Cc1ccccc1C#N | -10% | . | . | -4% | . | 10%
CCCCC(=O)N(C)c1c(CC)nc2c(OCc3ccc(C(F)(F)F)cc3)cccn12 | 0% | -4% | . | 11µM* | . | -12%
Cc1ccccc1CN1C(=O)c2ccccc2Sc2ccc(C(=O)NCc3ccccc3)cc21 | 2% | . | . | ? | . | -1%
Cc1ccc(SC[C@H](Cc2ccccc2)N2CCN(C)CCC2=O)cc1 | 1% | -2% | ? | -24% | 7 | 5%
CCN(CC)S(=O)(=O)c1cccc(C(=O)Nc2cccc(C)c2)c1 | -10% | -1% | -13 | ? | 4 | -20%
COc1ccc(-c2csc(C(O)c3ccc(F)c(F)c3)n2)cc1 (centres undefined) | -1% | 8% | . | 11µM* | . | -7%
COc1ccc(NC(=O)NCCN2CCN(c3cccc(Cl)c3)CC2)cc1 | 6% | -4% | -43 | ? | 0 | ?
COCCCN(Cc1ccco1)C(=O)c1cc2c(s1)-c1ccccc1OC2 | 8% | 19% | . | ? | . | -3%
COc1cccc(NC(=O)Cn2c(=O)n(CCCCC(=O)NCc3ccccc3Cl)c(=O)c3ccccc32)c1 | -3% | -1% | . | 9% | . | 3%
Cc1ccc(C)c(Cn2c3ccccc3c3cnn(CC(=O)NC4CCCCCC4)c(=O)c32)c1 | -2% | . | . | 4% | . | -1%
O=C(CCCC(=O)c1ccc(O)cc1)c1ccc(O)cc1 | -9% | -2% | -11 | -13% | 4 | -3%
